Assay results: PubChem BioAssay

Assay: E. coli DRC41 culture turbidity changes, primary screen, E. coli filamentation inducer project, strain DRC41, OD650, 48 h (AID 1152);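 further: E. coli MC1000 strain DRC41 lacking acrAB efflux pump and sulA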
Details: E. coli DRC41 (acrAB sulA), higher = more signal, called active from +8 up or from −8 down

z-score, inactive:
C#CCCCON=C1C[C@@H](O)[C@@H](O)[C@@H]2[C@@H]3C(=O)N(Cc4ccccc4)C(=O)[C@@H]3CC[C@@H]12 0.292, CCCNC(=O)OC[C@H]1O[C@H](CCON=C(C)CCC(=O)OC[C@H]2O[C@H](c3ccccc3)C=C[C@@H]2Oc2ccc(OC)cc2)C=C[C@@H]1Oc1ccc(OC)cc1 0.3, CO[C@H]1COC(=O)[C@@H](C)COC(=O)[C@H](C)NC(=O)CC=C[C@H]1C -0.0819, C[C@@H](c1ccccc1)N1C(=O)[C@H]2[C@H]3[C@H](O)[C@H](O)CC(=O)[C@H]3CC[C@H]2C1=O 0.477, CO[C@H]1COC(=O)CC=C[C@@H](C)[C@H](NS(=O)(=O)c2ccc(C)cc2)COC(=O)CCC[C@@H]1C -0.643, CO[C@@H]1COC(=O)[C@H](CCSC)NC(=O)CC=C[C@@H](C)COC(=O)[C@H](C)NC(=O)CC=C[C@H]1C 0.675, CCC(=O)[C@@]1(O)C(=O)N2C(=C3C(=O)OCC[C@@H]31)N(Cc1ccccc1)C(C)=C(C(=O)OC)[C@H]2c1ccccc1 -0.426, CCOC(=O)[C@H](CC(C)C)NC(=O)CCC1CC(OC(=O)NCCc2ccc(F)cc2)CC2(CCCC(COC(=O)NCCOc3ccccc3)O2)O1 (stereo partly specified) -0.221, CCCNC(=O)OC[C@H]1O[C@H](CCON=C(C)CCN2CCCc3nc(C)c(C)cc32)C=C[C@@H]1Oc1ccc(OC)cc1 0.794, O=C1CCCC=C1C(O)CCOC(c1ccccc1)(c1ccccc1)c1ccccc1 (stereo unspecified) -1.03, CCCNC(=O)OC[C@H]1O[C@H](CCON=Cc2ccc(C(=O)N3[C@H](c4ccc(C)cc4)[C@@H](C)CC[C@H]3C(=O)OC)cc2)C=C[C@@H]1Oc1ccc(OC)cc1 0.33, C[C@@H]1CC[C@H]2C(=O)O[C@@H](Cc3ccccc3)CN2[C@H]1c1ccc(Br)cc1 -0.28, Cc1cc2c(nc1C)CCCCN2CC(C)ON=C1[C@H]2CCn3c(=O)n(-c4ccccc4)c(=O)n3[C@H]2[C@H](O)[C@@H]2O[C@H]12 (stereo partly specified) 1.03, C#CCCCON=C1C[C@@H](O)[C@@H](O)[C@@H]2[C@@H]3C(=O)N(c4ccc(F)cc4F)C(=O)[C@@H]3CC[C@@H]12 0.177, CCOC(=O)NN=C1C[C@@H](O)[C@@H](O)[C@@H]2[C@@H]3C(=O)N(c4cccc(Oc5ccccc5)c4)C(=O)[C@@H]3CC[C@@H]12 -0.852, CO[C@@H]1COC(=O)[C@H](CCSC)NC(=O)CC=C[C@@H](C)COC(=O)CCC[C@H]1C 0.337, O=c1n(-c2ccccc2)c(=O)n2n1CC[C@@H]1C(=NOCc3ccccc3)[C@H]3O[C@H]3[C@@H](O)[C@@H]12 -0.422, C[C@@H](c1ccccc1)N1C(=O)[C@H]2[C@H]3[C@H](O)[C@H](O)CC(=NO[C@@H]4O[C@H](CO)[C@@H](O)[C@H](O)[C@H]4O)[C@@H]3CC[C@H]2C1=O 0.387, CC(C)=CCCC(C)=CCON=C1C[C@@H](O)[C@@H](O)[C@@H]2[C@@H]3C(=O)N(c4ccc(F)cc4F)C(=O)[C@@H]3CC[C@@H]12 0.217, Cc1ccc(S(=O)(=O)OC[C@H]2CN3[C@H](c4ccc(Br)cc4)[C@@H](C)CC[C@H]3C(=O)O2)cc1 0.399, CC(C)CON=C1C[C@@H](O)[C@@H](O)[C@@H]2[C@@H]3C(=O)N(C[C@@H]4CCCO4)C(=O)[C@@H]3CC[C@@H]12 0.93, CC(C)=NOC[C@@H](C)[C@H](OCc1ccccc1)C(C)C 0.287, CO[C@H](C1CCCCC1)[C@H](C)C=CCC(=O)OCCCc1ccccc1 0.101, CCOC(=O)[C@H](CC(C)C)NC(=O)CCC1CC(OC(=O)NCc2ccc3c(c2)OCO3)CC2(CCCC(COC(=O)NCc3cccc(C(F)(F)F)c3)O2)O1 (stereo partly specified) -0.457, CC(C)=CCCC(C)=CCON=C1C[C@@H](O)[C@@H](O)[C@@H]2[C@@H]3C(=O)N(C(C)(C)C)C(=O)[C@@H]3CC[C@@H]12 -1.31, CCOC(=O)[C@H](Cc1ccccc1)NC(=O)CCC1CC(OC(=O)NCCc2ccc(F)cc2)CC2(CCCC(COC(=O)NCCc3ccccc3OC)O2)O1 (stereo partly specified) -1.1, C=CC[C@@H]1C=C[C@H](ON=C(C)CCC(=O)OC[C@H]2O[C@H](c3ccccc3)C=C[C@@H]2Oc2ccc(OC)cc2)[C@@H](CO)O1 0.871, CCOC(=O)[C@H](CC(C)C)NC(=O)CCC1CC(OC(=O)NCc2cccc3ccccc23)CC2(CCCC(COC(=O)NCCCN3CCCC3=O)O2)O1 (stereo partly specified) 0.261, CCCCC#C[C@@H]1C=C[C@H](Oc2ccc(C(=O)OC)cc2)[C@@H](COC(=O)OCC)O1 0.0015, COC(=O)[C@@H]1CC[C@H](C)[C@@H](c2ccc(C)cc2)N1C(=O)c1ccc(C=NO[C@@H]2O[C@H](COC(C)=O)[C@@H](OC(C)=O)[C@H](OC(C)=O)[C@H]2OC(C)=O)cc1 -0.492, C=CC[C@@H]1C=C[C@H](ON=C[C@@H](C)[C@H](OCc2ccccc2)C(C)C)[C@@H](CO)O1 -0.144, COC(=O)CC=C[C@@H](C)[C@@H](C=NOCC[C@@H]1C=C[C@H](OC(C)=O)[C@@H](COC(C)=O)O1)OC -0.35, CC(CCN1CCCCc2nc(C)c(C)cc21)=NO[C@H](C)c1cn([C@H](CO)Cc2ccccc2)nn1 0.285, CC[C@@H](c1ccccc1)n1c(=O)n2n(c1=O)[C@H]1[C@H](O)[C@@H]3O[C@@H]3C(=NOC[C@@H](O)COCc3ccco3)[C@H]1CC2 -0.389, C#CCCCON=C1[C@H]2CCn3c(=O)n(-c4ccccc4)c(=O)n3[C@H]2[C@H](O)[C@@H]2O[C@H]12 0.555, CC(C)=CCCC(C)=CCON=C1C[C@@H](O)[C@@H](O)[C@@H]2[C@@H]3C(=O)N(Cc4ccccc4)C(=O)[C@@H]3CC[C@@H]12 -0.0866
